Measurements reported in paper PMC8769072, “Proteome‐scale mapping of binding sites in the unstructured regions of the human proteome” (Molecular Systems Biology, 2022).

What follows are binders tested against WDR5 21-334, P61964.

Binder | selected by phage display
PQNRTSAYSLEHADLG [SIPA1, Q96FS4] | confidence 2 (active)
NQAVNFLRMSARVDAV [CHMP1B, Q7LBR1] | confidence 2 (active)
DFTAPDVWYPGGMVSR [AR, P10275] | confidence 2 (active)
IPTSRSTPYKPIDDRI [SPATA5, Q8NB90] | confidence 2 (active)
SARVNPQDGTNTLTRI [EHMT1, Q9H9B1] | confidence 2 (active)
ARTVLWNPEDLIPLPI [ZC3H4, Q9UPT8] | confidence 2 (active)
WEQDGGRWLPGHAMAM [RRAD, P55042] | confidence 2 (active)
SARSGYVIQGSSDLIA [SVEP1, Q4LDE5] | confidence 2 (active)
SARSTPLTVDRSPDSS [PDZRN4, Q6ZMN7] | confidence 2 (active)

These binders were tested against YAP1 169-207, P46937.
YAP1 169-207, P46937, sequence (P46937 169-207): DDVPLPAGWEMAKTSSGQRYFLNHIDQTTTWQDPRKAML

Binder | selected by phage display
ADTPPPAYLPPEDPMT [SMAD1, Q15797] | confidence 2 (active)
QALPDYSLGPHYTSQK [CSRNP1, Q96S65] | confidence 2 (active)
SVLPPSYASDRLSGNN [ALKBH5, Q6P6C2] | confidence 2 (active)
EYEKLPAYLATSPIPT [LPIN2, Q92539] | confidence 3 (active)
TEVYGEFYPVPPPYSV | confidence 4 (active)
HPPTYVQNVVPQNTPM | confidence 2 (active)
LYPPPSHAAEDSLPPY [TMEM59L, Q9UK28] | confidence 2 (active)
HQQPPPYPLMHHQMPP [SMARCC1, Q92922] | confidence 3 (active)
NNSLPPYAQGLASPQG [TBP, P20226] | confidence 3 (active)
HEVVLRTAAPPDYTLA [NLGN1, Q8N2Q7] | confidence 3 (active)
SPSQYINEENLPVYPD [KNL1, Q8NG31] | confidence 2 (active)
MGDLPPYPERPAQQPP [RSPH6A, Q9H0K4] | confidence 2 (active)
IAPPQYVTTSASNIVS | confidence 4 (active)
ASSAPALETDSSPPPY | confidence 2 (active)
PTMTPPPYLPGPNASP [FOXI1, Q12951] | confidence 4 (active)
MPPPGYPHIPQALSTP [FOXJ3, Q9UPW0] | confidence 4 (active)
IELLPSYSTATLIDEP [SLC34A2, O95436] | confidence 3 (active)
AYPPSYPSAMSPTHHL [FNDC3B, Q53EP0] | confidence 2 (active)
ESLPSYLESSRVNTPV [ANK3, Q12955] | confidence 4 (active)
SLDALKVFDGIPPPYD [RPL13AP3, Q6NVV1] | confidence 2 (active)
TGTPQESLPTYTQTLR [STPG3, Q8N7X2] | confidence 3 (active)

Binder | selected by phage display
TPRSSVELPPYSGTVL [USP10, Q14694] | confidence 2 (active)
PSAMLPIYPAIDIDAQ [ANKRD17, O75179] | confidence 2 (active)
YTREGEPLPPPYSLRE [TPSG1, Q9NRR2] | confidence 3 (active)
EPPPSYDEAVKMAKPR | confidence 3 (active)
PPAYEDVVHRPGTPPP [WBP1, Q96G27] | confidence 3 (active)
SSATLPPPYQLINVPP [GAB1, Q13480] | confidence 4 (active)
APHPYSPQPPPYHELS [DVL2, O14641] | confidence 3 (active)
LPPYPEHLTSPLSPAQ [ZNF783, Q6ZMS7] | confidence 2 (active)
PPPSYAATIASKLAIH [KLF5, Q13887] | confidence 3 (active)
EAPPPYSPIGDDVQLL [ARHGAP5, Q13017] | confidence 3 (active)
APPPPGYHQNGVIRNQ [MYO1E, Q12965] | confidence 3 (active)
SPQLPQYPGLQQAQTM [MED12L, Q86YW9] | confidence 3 (active)
DGKGAKPPEYRNYQIV [MFSD6, Q6ZSS7] | confidence 3 (active)
ASEVGSPPSYSEALLD [LDLRAD3, Q86YD5] | confidence 3 (active)
SMAPPAYSLYTPEPPP | confidence 3 (active)
SPPAYHMHVFDRPYPL [CUEDC1, Q9NWM3] | confidence 3 (active)
AEFQPPYFPPPYPQPP [TFAP2E, Q6VUC0] | confidence 2 (active)
LQEQQQQQMHLQPPSY [TRERF1, Q96PN7] | confidence 2 (active)
AAATAGAPTALPAYPA [TMEM158, Q8WZ71] | confidence 2 (active)
GSPMVPSYETSVSPQA [PIKFYVE, Q9Y2I7] | confidence 2 (active)
EYQQVPNSDPPRYEFL [MAGEB18, Q96M61] | confidence 2 (active)

Each binder was assayed against YES1 90-152, P07947.
YES1 90-152, P07947, sequence (P07947 90-152): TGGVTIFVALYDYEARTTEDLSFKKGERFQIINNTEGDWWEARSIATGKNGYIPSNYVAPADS

Binder | selected by phage display
HSSRELPSRPDGVLHV [VWA5B2, Q8N398] | confidence 3 (active)
DMLPALLRPPEPLPTP [SLC39A5, Q6ZMH5] | confidence 2 (active)
MSGHTLPPLPVPGTNS [EPPK1, P58107] | confidence 3 (active)
LLPPPPPGAPLPSLPF [SOBP, A7XYQ1] | confidence 2 (active)
SSENPYATIRDLPSLP [PEAR1, Q5VY43] | confidence 4 (active)
VKRTLPSPPPEEAHLP [BSN, Q9UPA5] | confidence 3 (active)
NLRALPLPPRPPATST [RNF223, E7ERA6] | confidence 3 (active)
DKPLPVPPTLRDLPPP [CBL, P22681] | confidence 4 (active)
VDPSKHIRPVPSLPDV [VPS54, Q9P1Q0] | confidence 2 (active)
RPLPSPAPPPPQLLEA [KIF26A, Q9ULI4] | confidence 2 (active)

What follows are binders tested against VASP 1-114, P50552.
VASP 1-114, P50552, sequence (P50552 1-114): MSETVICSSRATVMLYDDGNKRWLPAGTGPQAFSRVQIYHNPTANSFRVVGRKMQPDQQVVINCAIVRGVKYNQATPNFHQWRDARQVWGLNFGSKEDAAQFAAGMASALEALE

Binder | selected by phage display
EFPPPPPDVLQTSVDV [XIRP2, A4UGR9] | confidence 4 (active)
